Source: PubChem
E coli growth-1 = blocks Escherichia coli growth. OD600, 23 h; stronger effect = lower value. 330,000 compounds, 0.21% hits. OD600 absorbance (concentration not given with the values);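 active means OD600 absorbance below the run mean of sample wells minus 3.6 SD, in any replicate, cut at about 0.56 in these data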
E coli growth-2 = counter-screen for AddAB inhibitors: E. coli growth inhibition; E. coli V3065 growth, OD600 absorbance, 18 h; inhibition, % at 11.9 µM; 330,000 compounds, 0.27% hits; AID 449728;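 active means inhibition above the campaign's mean inhibition across all tested compounds plus 3 SD, cut at about 9.9% in these data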;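 further: uninfected addAB+ strain grown without phage in ampicillin broth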
AddAB inh = less growth of phage-infected E. coli with AddAB. E. coli expressing H. pylori AddAB, absorbance growth. inhibition, % at 11.9 µM. 330,000 compounds, 0.29% hits; in the data active means inhibition above about 12%
Tat transport = blocks Tat-dependent protein export in E. coli. E. coli MC4100 TorA-mCherry Tat export, fluorescence. inhibition, % at 10 µM. 340,000 compounds, 0.036% hits. AID 488895;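 active means mean replicate inhibition at least 50% and at least half of replicates individually reaching 50%; inconclusive means only one of the two criteria met; inactive means neither criterion met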;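 further: exported cargo escapes ClpAP degradation while cytoplasmic cargo is degraded and loses fluorescence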
phage Ecoli inh = E. coli growth loss with phage present. growth absorbance. AID 651602. 360,000 compounds, 0.26% hits. inhibition, % at 11.9 µM; in the data active means inhibition above about 11%
AddAB confirm = growth loss of T4-infected E. coli expressing H. pylori AddAB, confirmed; 880 compounds, 64% hits; inhibition, % at 11.9 µM; shares compounds with AddAB inh; AID 488942; E. coli V3065 expressing H. pylori AddAB, T4 phage, OD; T4 phage with gene 2 nonsense mutations;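 active means mean inhibition above a set limit taken from the earlier primary screen, cut at about 13% in these data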;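 further: higher means less bacterial growth since AddAB block lets phage replicate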
RecBCD counter = AddAB counter-screen: growth loss of RecBCD+ E. coli infected with mutant T4 phage. shares compounds with AddAB inh. E. coli V66 + mutant T4 phage, OD growth. inhibition, % at 11.9 µM. 880 compounds, 73% hits;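 active means mean inhibition above the mean of solvent-only control wells plus 3 SD, cut at about 4% in these data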;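 further: optical density read after an 18 h incubation at 37 °C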
bact viab count = counter-screen for AddAB inhibitors: inhibitors of bacterial viability; 880 compounds, 35% hits; inhibition, % at 11.9 µM; shares compounds with AddAB inh; absorbance (AddAB counterscreen); in the data active means inhibition above about 25%
Large screens that a line does not name were inactive (follow-up assays come after a bar, where shown). Compounds with a hit are over-represented: about 0.5% of the library has one in this group of screens.

Cc1occc1C(=O)N/N=C/c1c(O)ccc2ccccc12	E coli growth-2 14, AddAB inh 17 (no result: E coli growth-1) | AddAB confirm 17 | RecBCD counter 16 | bact viab count inactive
O=C(CNc1cccc2ccccc12)NN=Cc1ccc[nH]1	none (no result: E coli growth-2, AddAB inh, Tat transport, phage Ecoli inh)
Cc1ccc(C=NNC(=O)CSc2nnc(-c3ccccc3)n2-c2ccc(Cl)cc2)o1	none (no result: E coli growth-2, AddAB inh, Tat transport, phage Ecoli inh)
Fc1ccc2[nH]c3c(NCc4ccccc4)ncnc3c2c1	E coli growth-1 0.45
O=C(NC(Cc1ccc2c(c1)OCO2)C(=O)NC(Cc1ccccc1)C(=O)O)c1ccccc1 (stereo not drawn)	E coli growth-2 93, AddAB inh 97 | AddAB confirm inactive | RecBCD counter inactive | bact viab count inactive
C/C(=N\OCc1nc2ccccc2c(=O)n1/N=C/c1cc([N+](=O)[O-])ccc1O)c1ccccc1	AddAB inh 13 (no result: E coli growth-1) | AddAB confirm inactive | RecBCD counter inactive | bact viab count inactive
Cc1ccc(CN=c2c([N+](=O)[O-])nn(-c3ccc4c(c3)OCCO4)n2O)cc1	none
O=C(Nc1ccc2oc(-c3ccncc3)nc2c1)c1ccc([N+](=O)[O-])o1	E coli growth-2 15, AddAB inh 18 | AddAB confirm 89 | RecBCD counter 8.8 | bact viab count inactive
O=C(Cn1cc(C(=O)c2ccco2)c2ccccc21)Nc1ccccc1F	E coli growth-2 11, AddAB inh 13 | AddAB confirm inactive | RecBCD counter 11 | bact viab count inactive
Cc1cc(Cl)ccc1NC(=S)NCc1ccccc1Cl	AddAB inh 15.7 | AddAB confirm 15.0 | RecBCD counter 14.8 | bact viab count inactive
S=C(Nc1ccc(Oc2ccc(NC(=S)NC3CCCCC3)cc2)cc1)NC1CCCCC1	none
CCN1C(=O)C2C(c3ccc(C)cc3)N3C(=O)N(c4ccc(OC)cc4)C(=O)[C@@]3(C)C2C1=O (stereo partly drawn)	none (no result: E coli growth-2, AddAB inh, Tat transport, phage Ecoli inh)
CCCN1CCN(C(=O)c2cc3c(s2)-c2ccccc2OC3)CC1	E coli growth-2 12.6, AddAB inh 15.0 | AddAB confirm 22.5 | RecBCD counter 7.3 | bact viab count inactive
CCC1OC(=O)C(C)C(OC2C[C@@](C)(OC)C(O)C(C)O2)C(C)C(OC2OC(C)CC(N(C)C)C2O)[C@](C)(O)CC(C)C(=NOCOCCOC)C(C)C(O)[C@]1(C)O (stereo partly drawn)	none (no result: E coli growth-2, AddAB inh, Tat transport, phage Ecoli inh)
CC(CC(=O)Nc1ccccn1)=NNC(=O)c1ccccc1	none (no result: E coli growth-2, AddAB inh, Tat transport, phage Ecoli inh)
CCOC1OC(C(=O)NCc2ccccc2)=CC(c2ccc3c(c2)OCO3)C1CCCO (stereo not drawn)	none (no result: E coli growth-2, AddAB inh, Tat transport, phage Ecoli inh)
CCN1C(=O)C2C(c3ccc(C)cc3)N3C(=O)N(c4ccc(OC)cc4)C(=O)[C@@]3(Cc3ccccc3)C2C1=O (stereo partly drawn)	none (no result: E coli growth-2, AddAB inh, Tat transport, phage Ecoli inh)
O=[N+]([O-])c1ccc(N/N=C/c2ccc[nH]2)cc1	AddAB inh 12.3 (no result: E coli growth-1) | AddAB confirm 12.8 | RecBCD counter inactive | bact viab count inactive
O=C(CCNC(=O)c1ccco1)Nc1ccccc1	none
COc1ccc(C=NNC(=O)c2c(-c3ccccc3)noc2C)cc1	none (no result: E coli growth-2, AddAB inh, Tat transport, phage Ecoli inh)
CCCC(=O)Nc1ccc(C(=O)NN=C2CC(=O)CC(C)(C)C2)cc1	none (no result: E coli growth-2, AddAB inh, Tat transport, phage Ecoli inh)
O=C(Cc1cccs1)NCCn1ccc2ccccc21	E coli growth-2 95.2, AddAB inh 98.6 | AddAB confirm inactive | RecBCD counter inactive | bact viab count inactive
CCc1ccc(C=NN2CCN(c3ccccn3)CC2)cc1	none (no result: E coli growth-2, AddAB inh, Tat transport, phage Ecoli inh)
CCC(c1nnnn1CS(=O)(=O)c1ccc(C)cc1)N1CCN(c2nc3ccccc3s2)CC1 (stereo not drawn)	E coli growth-2 31.8, AddAB inh 44.2 | AddAB confirm inactive | RecBCD counter inactive | bact viab count inactive
COc1ccc(CCNC(=O)c2ccc(CN3CCC(Cc4ccccc4)CC3)cc2)cc1OC	AddAB inh 13.5 | AddAB confirm inactive | RecBCD counter inactive | bact viab count inactive
O=C(NCCc1ccc(Cl)cc1)C1CCN(S(=O)(=O)c2cccc3nonc23)CC1	none
Cc1ccc(/C=C/C(=O)c2ccccc(=O)c2O)cc1C	AddAB inh 13.3 | AddAB confirm inactive | RecBCD counter 6.1 | bact viab count inactive
CC(=NNC(=O)c1ccccn1)c1ccncc1	none (no result: E coli growth-2, AddAB inh, Tat transport, phage Ecoli inh)
COc1ccc(C=NNc2nnc(C)n2N)cc1OC	none (no result: E coli growth-2, AddAB inh, Tat transport, phage Ecoli inh)
Clc1ccc(OCCCNCc2ccccc2)c2ccccc12	E coli growth-1 0.4
Cc1cc(=O)n(-c2ccc(O)cc2)[nH]1	E coli growth-2 93.1, AddAB inh 98.2 | AddAB confirm 78.4 | RecBCD counter 7.7 | bact viab count 45.7
COc1ccc(C(=O)NNC(=S)NC(=O)/C=C/c2cccs2)cc1	none
O=C(NN1C(=O)CSC1=S)C(=O)NN1C(=O)CSC1=S	E coli growth-2 12.1, AddAB inh 12.4, phage Ecoli inh 12.9 | AddAB confirm 33.6 | RecBCD counter 16.0 | bact viab count 28.2
CCC(=NNC(=O)c1cccnc1)c1ccc2c(c1)OCCO2	none (no result: E coli growth-2, AddAB inh, Tat transport, phage Ecoli inh)
CC(=O)Nc1ccc(NC(=O)C(C)ON=Cc2cccc([N+](=O)[O-])c2)cc1 (stereo not drawn)	none (no result: E coli growth-2, AddAB inh, Tat transport, phage Ecoli inh)
COc1ccc(-n2nc(C(=O)NCC(=O)Nc3cccc(NC(C)=O)c3)c3ccccc3c2=O)cc1	E coli growth-1 0.57
Cc1ccc(Cn2c(C)c3cnn(CC(=O)NC4CCCC4)c(=O)c3c2C)cc1	E coli growth-2 86.5, AddAB inh 98.9 | AddAB confirm inactive | RecBCD counter inactive | bact viab count inactive
CC1(C(=O)N/N=C/c2ccccc2)CC1(Br)Br (stereo not drawn)	E coli growth-2 97, AddAB inh 97 (no result: E coli growth-1) | AddAB confirm inactive | RecBCD counter inactive | bact viab count inactive
CCOC(=O)C(CC)Sc1nc2c(cnn2-c2ccc(F)cc2)c(=O)[nH]1 (stereo not drawn)	none
Fc1ccc(NC(=S)NN=Cc2ccc(F)c(F)c2)c(F)c1	none (no result: E coli growth-2, AddAB inh, Tat transport, phage Ecoli inh)
Cc1cc2c(c(=O)o1)C(c1ccc([N+](=O)[O-])o1)C(C#N)=C(N)O2 (stereo not drawn)	E coli growth-2 15, AddAB inh 19 | AddAB confirm 100 | RecBCD counter 8.3 | bact viab count inactive
CCOc1ccc(Cc2onc3c2C(=O)CCC3)cc1OCC	E coli growth-2 96.9, AddAB inh 98.6 | AddAB confirm inactive | RecBCD counter inactive | bact viab count inactive
C(=C\c1ccco1)/c1nc2ccccc2[nH]1	none
CCC(Sc1nc2c(cnn2-c2ccc(Cl)cc2)c(=O)[nH]1)C(=O)OC (stereo not drawn)	E coli growth-2 43, AddAB inh 97 | AddAB confirm inactive | RecBCD counter inactive | bact viab count inactive
CC(C)(C)C1C=C(C(N)=O)OC(OCCCCO)C1 (stereo not drawn)	none (no result: E coli growth-2, AddAB inh, Tat transport, phage Ecoli inh)
Nc1ccccc1SCc1cn2ccccc2n1	Tat transport 75
O=C(CCN1CCCCC1)NNC(=S)NC(=O)c1ccc(Br)cc1	none
